Laboratory results reported in PubChem BioAssay AID686979 (National Center for Advancing Translational Sciences (NCATS), 2013).
The campaign covered roughly 420,000 compounds. About 50,000 (12%) were called active. About 26% were inconclusive and are not listed. This excerpt belongs to a sample that is enriched for actives. Unmarked numbers belong to inactive results. Calls come from the whole dose curve; as a rule, active = well fitted inhibition curve with a large enough effect; inconclusive = small, poorly fitted or top-dose-only effect; inactive = flat fitted curve, though single readings scatter.
% is set by controls: 0 for no effect and ±100 for the full control effect; potency is the fitted concentration of half-maximal effect.

Experiment: qHTS for Inhibitors of human tyrosyl-DNA phosphodiesterase 1 (TDP1): qHTS in cells in presence of CPT; note: nearly all actives have a fitted effect of over 55% in size
Conditions: chicken DT40 Tdp1-/-;hTDP1 cells + 20 nM CPT, ATP luminescence, 48 h; series mostly up to 46.2 µM; activity change, negative = growth inhibition: at the top concentration
Summary of the method: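 Chicken DT40 Tdp1-/- cells stably complemented with human TDP1 were seeded at 400 cells/well in medium containing 20 nM camptothecin, exposed to pin-transferred compounds, and grown at 37 °C for at least 48 hr. Viability was read as ATP luminescence.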
With `Cc1csc(NC(=O)CSc2nc(=O)n(CCCN(C)C)c3c2CCC3)n1` the “activity change, negative = growth inhibition” value was 4.71%.
With `Cc1cc(Br)ccc1NC(=S)NC1CCCC1` the “activity change, negative = growth inhibition” value was -25.2%.
With `CCOC(=O)C1=C(C)Nc2nc3ccccc3n2C1c1cccs1` (stereo not given) the “activity change, negative = growth inhibition” value was 0.312%.
In the case of `O=C(COC(=O)c1c2c(nc3ccccc13)CCCC2)c1ccc(Br)s1`, the Potency is reported as 8.2 µM (active).
In the case of `CC(C)(C)Nc1nc(-c2ccccn2)nc2ccccc12`, the Potency is reported as 4.61 µM (active).
In the case of `CC(NC(=O)Nc1ccc2c(c1)OCO2)c1ccncc1` (stereo not given), the “activity change, negative = growth inhibition” value is reported as 12.1%.
For `CCc1ccc[n+](-c2nc([O-])sc2C=O)c1`, the “activity change, negative = growth inhibition” value was -0.903%.
With `O=C(NC1CCN(Cc2ccccc2)CC1)c1c(F)cccc1F` the “activity change, negative = growth inhibition” value was -5.75%.
With `CCC1C(=O)NCCN1C(=O)c1ccc2nc(Cc3ccc(OC)cc3)oc2c1` (stereo not given) the “activity change, negative = growth inhibition” value was -10.2%.
For `COc1ccc(NC(=O)CCc2nnc3n(CC(C)C)c(=O)c4ccccc4n23)cc1OC`, the “activity change, negative = growth inhibition” value was -7.25%.
In the case of `CCN(CC)N=Nc1cccc(NC(C)=O)c1`, the Potency is reported as 11.6 µM (active).
In the case of `Cn1cnc([N+](=O)[O-])c1Nc1ccccc1O`, the “activity change, negative = growth inhibition” value is reported as -9.13%.
With `CCOC(=O)c1c(NC(=O)/C=C/c2ccco2)sc(C)c1C` the “activity change, negative = growth inhibition” value was -41.2%.
With `Oc1ccc(N=Cc2c(O)ccc3ccccc23)cc1` the “activity change, negative = growth inhibition” value was -23.8%.
For `Cc1ccc2oc3c(c(=O)c2c1)C(c1ccc(O)cc1)N(Cc1ccc2c(c1)OCO2)C3=O` (stereo not given), the Potency was 14.6 µM (active).
With `COc1ccc(Cl)cc1NC(=O)NC(C)C(C)(C)C` (stereo not given) the “activity change, negative = growth inhibition” value was 18.8%.
For `CCOc1ccccc1N(CC)C(=O)Nc1cn(C)c(=O)c2ccccc12`, the “activity change, negative = growth inhibition” value was -28.1%.
With `COC(=O)CC(CC(=O)OC)n1cccc1` the “activity change, negative = growth inhibition” value was 3.57%.
For `CCN1CCCC1CNC(=O)c1cc2cc(OC)c(OC)cc2[nH]1` (stereo not given), the “activity change, negative = growth inhibition” value was -12.6%.
For `COc1ccc(OC)c(CN2CCN(C(=O)CNC(=O)c3cc(C)cc(C)c3)CC2)c1`, the “activity change, negative = growth inhibition” value was -27.7%.
For `O=C(NCCc1ccccc1)C(=O)NCC1OCCN1S(=O)(=O)c1cccs1` (stereo not given), the “activity change, negative = growth inhibition” value was 0.778%.
In the case of `COC(=O)c1ccccc1NC(=O)c1ccc(COc2ccccc2Cl)o1`, the “activity change, negative = growth inhibition” value is reported as -21.6%.
For `CC(NCCc1ccc(S(N)(=O)=O)cc1)C(=O)NCc1ccccc1` (stereo not given), the “activity change, negative = growth inhibition” value was -21.1%.
In the case of `O=C(Cn1cnc2c(cnn2-c2ccc(F)cc2)c1=O)NCCc1ccccc1`, the “activity change, negative = growth inhibition” value is reported as -16.9%.
For `Cc1ccc2c(N)c(C(=O)c3ccccc3)sc2n1`, the “activity change, negative = growth inhibition” value was -24.8%.
In the case of `COc1ccc(N)c(C)c1`, the “activity change, negative = growth inhibition” value is reported as 5.04%.
For `CC1(C)CC(=O)C=C(Nc2ccccc2)C1`, the “activity change, negative = growth inhibition” value was 0.431%.
For `CCCCN1CC(c2nc3ccccc3n2CCCCOc2ccc(C)cc2C)CC1=O` (stereo not given), the Potency was 7.31 µM (active).
With `CCn1c(SCC(=O)NCC2CCCO2)nc2ccccc21` (stereo not given) the “activity change, negative = growth inhibition” value was -0.0373%.
With `O=[N+]([O-])c1ccc2nc(-c3ccccn3)[nH]c2c1` the Potency was 0.651 µM (active).
With `NC(=O)CCN1CCN(S(=O)(=O)/C=C/c2ccccc2)CC1` the “activity change, negative = growth inhibition” value was -1.26%.
With `COc1ccc(S(=O)(=O)N2CCN(C(=O)c3cc(C)oc3C)CC2)cc1` the “activity change, negative = growth inhibition” value was 0.208%.
With `CCOc1ccc(CN2CCCN(C)CC2)cc1` the “activity change, negative = growth inhibition” value was -17.7%.
In the case of `Cc1ccc(-n2c(-c3ccc(Cl)cc3)n[nH]c2=S)cc1`, the “activity change, negative = growth inhibition” value is reported as -2.68%.
With `CC(Oc1ccccc1)C(=O)NN1Cc2ccccc2C1=N` (stereo not given) the “activity change, negative = growth inhibition” value was 23.1%.
With `O=C(c1ccc(CN2CCOCC2)cc1)N1CCN(c2ccccc2F)CC1` the “activity change, negative = growth inhibition” value was 8.09%.
For `CCOc1ccc(-n2cnc3c(=O)[nH]c(N)nc32)cc1`, the “activity change, negative = growth inhibition” value was 2.7%.
With `CCOc1ccc(N=C2NC(=O)S/C2=C\c2ccc(O)cc2)cc1` the “activity change, negative = growth inhibition” value was -8.1%.
For `Cc1csc(/N=C/N(C)C)c1C#N`, the “activity change, negative = growth inhibition” value was 8.34%.
With `CCOc1ccc(C(=O)c2cn(Cc3ccc(F)cc3)c3ccc(F)cc3c2=O)cc1` the Potency was 18.4 µM (active).
In the case of `CC1=C(C(N)=O)C(c2ccc(Br)cc2)n2ncnc2N1` (stereo not given), the “activity change, negative = growth inhibition” value is reported as 35.2%.
In the case of `CCCCn1c(N)c(N(CCC(C)C)C(=O)c2ccc(COc3ccccc3)o2)c(=O)[nH]c1=O`, the “activity change, negative = growth inhibition” value is reported as -4%.
In the case of `CCC/C(C)=N\Nc1nc2c(c(=O)n(C)c(=O)n2C)n1C`, the Potency is reported as 18.4 µM (active).
In the case of `COc1ccc(OC)c(-c2csc(NC(=O)COC(=O)C3CC3)n2)c1`, the “activity change, negative = growth inhibition” value is reported as 4.83%.
In the case of `Cc1ccc(C2(C)NC(=O)N(CC(=O)Nc3ccccc3C(=O)N3CCCCC3)C2=O)cc1` (stereo not given), the “activity change, negative = growth inhibition” value is reported as -13.5%.
For `Cc1cc([N+](=O)[O-])c(=O)[nH]c1C`, the “activity change, negative = growth inhibition” value was -13.7%.
With `COc1ccc(-c2c3c(=O)n(C)c(=O)n(C)c3cn2-c2cccc(OC)c2)cc1` the Potency was 29.1 µM (active).
For `CCOc1ccc(CC(=O)NCCc2csc3nc(-c4ccccc4F)nn23)cc1`, the “activity change, negative = growth inhibition” value was -27.1%.
In the case of `COc1ccccc1OCC(O)CN1CCOCC1` (stereo not given), the “activity change, negative = growth inhibition” value is reported as 1.56%.
In the case of `Cc1ccc(-c2noc(CC(c3ccccc3)c3ccccc3)n2)cc1`, the Potency is reported as “inactive”.
In the case of `COc1cccc(CNC(=O)[C@@H]2CCCN2C(=O)[C@@H]2CCCN2C(=O)c2ccccc2)c1`, the “activity change, negative = growth inhibition” value is reported as -27.4%.
With `CCOC(=O)c1ccccc1OC(=O)Oc1ccccc1C(=O)OCC` the “activity change, negative = growth inhibition” value was 7.31%.
For `C#CCNc1ccc(C(=O)OCC)cc1`, the “activity change, negative = growth inhibition” value was 1.67%.
For `O=C(NCCS(=O)(=O)c1ccc(Br)cc1)c1ccccc1Cl`, the “activity change, negative = growth inhibition” value was 1.81%.
With `COc1cc(OC)cc(C(=O)NNC(=O)Cc2cccs2)c1` the “activity change, negative = growth inhibition” value was -7.38%.
In the case of `CCOC(=O)c1cnc(SCC(=O)NCc2ccco2)nc1N`, the “activity change, negative = growth inhibition” value is reported as -2.75%.
For `COc1cc2c(cc1OC)/C(=C/C(=O)c1ccc(NC(C)=O)cc1)NCC2`, the “activity change, negative = growth inhibition” value was -0.215%.
With `CCS(=O)(=O)C1=NSC2=NC(=O)/C(=C\c3ccc(OS(=O)(=O)c4ccccc4)cc3)C(=N)N21` the “activity change, negative = growth inhibition” value was -10.9%.
For `Cc1sc2nc(CSCC(=O)Nc3c(Cl)cccc3Cl)[nH]c(=O)c2c1C`, the Potency was 7.31 µM (active).
For `CC(=O)Nc1ccc(S(=O)(=O)N2CCC(NC(=O)c3ccccc3)CC2)cc1`, the “activity change, negative = growth inhibition” value was -4.74%.
In the case of `Cc1ccccc1S(=O)(=O)NC(=O)C1(C)CCN1C(=O)C1(c2ccccc2)CCCC1` (stereo not given), the Potency is reported as 14.6 µM (active).
With `Cc1csc(NC(=O)C2=COCCO2)n1` the “activity change, negative = growth inhibition” value was -2.18%.
In the case of `COc1ccccc1C(=O)NCCC(=O)NC(C)CCc1ccccc1` (stereo not given), the “activity change, negative = growth inhibition” value is reported as -16.7%.
For `CC(C)c1ccc(NC(=O)C2CCN(c3nc(-c4ccc(C(C)C)cc4)no3)CC2)cc1`, the Potency was 13 µM (active).
With `CCOC(=O)c1c(C)[nH]c(C2=NNC(=NC(C)COC)SC2)c1C` (stereo not given) the Potency was 20.6 µM (active).
